Measured values: the supplement of paper PMC7366291
Counter-ions that a name gives are not always drawn. ± gives the standard deviation or the standard deviation of the averaged measurements.

System: Danio rerio Tg(wt1b:EGFP) embryo, pronephros
Assay: glomerular separation, fold change vs DMSO control; higher = glomeruli further apart (abnormal)
Conditions: 25 µM; exposure: 24-48 hpf
How it was run: (§1)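 From 24 to 48 hpf, at 28.5°C, dechorionated Tg(wt1b:EGFP) zebrafish embryos sat in HEPES-buffered E3 with 0.003% PTU carrying 25 μM compound and 0.5% DMSO. Their pronephroi were imaged dorsally in 96-well plates filled with agarose, using 470 nm light and 10 z-slices. A Fiji macro measured distances and angles between 16 reference points that were set manually on maximum projections, and any value more than 2 SD from its feature mean was excluded. Features are expressed as fold change relative to the mean of DMSO-treated embryos imaged on the same day.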

SMILES	glomerular separation
N[C@@H]1C[C@H]1c1ccccc1 [Tranylcypromine hydrochloride]	1.03 ± 0.28
CC(C)N(CCC(C(N)=O)(c1ccccc1)c1ccccn1)C(C)C (stereo not given) [Disopyramide]	0.9 ± 0.32
CCNCC(O)c1cccc(O)c1 (stereo not given) [Etilefrine hydrochloride]	0.79 ± 0.23
CO[C@]12C[C@@H](COC(=O)c3cncc(Br)c3)CN(C)[C@@H]1Cc1cn(C)c3cccc2c13 [Nicergoline]	1.02 ± 0.39
C#C[C@]1(O)CC[C@H]2[C@@H]3CCC4=CC(=O)CC[C@]4(C)[C@H]3CC[C@@]21C [Ethisterone]	0.918 ± 0.23
NCCc1c[nH]c2ccc(O)cc12 [Serotonin hydrochloride]	1.61 ± 1.2
C[C@@H]1C[C@@H]([C@H](O)CC2CC(=O)NC(=O)C2)C(=O)[C@@H](C)C1 [Cycloheximide]	0.972 ± 0.45
CCC1=C[C@H]2CN3CCc4c([nH]c5ccccc45)[C@](C(=O)OC)(C2)[C@H]13 [Catharanthine]	0.982 ± 0.32
CC(=O)O[C@H]1C[C@@H]2CC[C@@H]3[C@H](CC[C@@]4(C)[C@H]3C[C@H]([N+]3(C)CCCCC3)[C@@H]4OC(C)=O)[C@@]2(C)C[C@@H]1[N+]1(C)CCCCC1 [Pancuronium bromide]	1.23 ± 0.41
CC(C)[N+](C)(CCC(C(N)=O)(c1ccccc1)c1ccccc1)C(C)C [Isopropamide iodide]	0.996 ± 0.45
CN1C(=O)CCS(=O)(=O)C1c1ccc(Cl)cc1 (stereo not given) [Chlormezanone]	1.15 ± 0.46
CC(CCc1ccccc1)NC(C)C(O)c1ccc(O)cc1 (stereo not given) [Nylidrin]	0.871 ± 0.34
NC(=O)OCCCc1ccccc1 [Phenprobamate]	0.999 ± 0.4
CCN(C(C)=O)c1cccc(-c2ccnc3c(C#N)cnn23)c1 [Zaleplon]	0.976 ± 0.47
c1ccc2c(c1)OCC(C1=NCCN1)O2 (stereo not given) [Idazoxan hydrochloride]	0.851 ± 0.4
CC(=O)OCC1=C(C(=O)O)N2C(=O)[C@@H](N)[C@H]2SC1 [Cephalosporanic acid, 7-amino]	0.819 ± 0.17
CC(Cc1ccc(O)cc1)NCC(O)c1cc(O)cc(O)c1 (stereo not given) [Fenoterol hydrobromide]	1.33 ± 0.53
COc1ccc(CCN)cc1OC [Homoveratrylamine]	1.13 ± 0.38

SMILES	glomerular separation
O=C(NCNC(=O)NC1C(=O)NC(=O)N1CO)NC1C(=O)NC(=O)N1CO (stereo not given) [Imidurea]	0.876 ± 0.2
CC[C@@H](C(N)=O)N1CCCC1=O [Levetiracetam]	0.937 ± 0.41
NC(=O)C[S+]([O-])C(c1ccccc1)c1ccccc1 (stereo not given) [Modafinil]	1.04 ± 0.25
CCN(CC)C(C)C(=O)c1ccccc1 (stereo not given) [Amfepramone hydrochloride]	0.872 ± 0.24
COc1ccc(CCN2CCC(Nc3nc4ccccc4n3Cc3ccc(F)cc3)CC2)cc1 [Astemizole]	2.83 ± 2.3
S=C(NC1CCCCC1)N1CCC(c2cnc[nH]2)CC1 [Thioperamide maleate]	1.28 ± 0.6
c1ccc2nc(N3CCNCC3)ccc2c1 [Quipazine dimaleate salt]	1.09 ± 0.53
C[C@@H]1O[C@@H](O[C@@H]2C=C3CC[C@@H]4[C@H](CC[C@]5(C)[C@@H](c6ccc(=O)oc6)CC[C@]45O)[C@@]3(C)CC2)[C@H](O)[C@H](O)[C@H]1O [Proscillaridin A]	3.66 ± 1.1
COc1ccc(Cc2nccc3cc(OC)c(OC)cc23)cc1OC [Papaverine hydrochloride]	0.972 ± 0.22
CC[N+]1(C)CCCC(OC(=O)C(O)(c2ccccc2)c2ccccc2)C1 (stereo not given) [Pipenzolate bromide]	0.89 ± 0.28
O=P1(N(CCCl)CCCl)NCCCO1 (stereo not given) [Cyclophosphamide]	0.894 ± 0.2
CC(=O)NC1CCSC1=O (racemic) [N-Acetyl-DL-homocysteine Thiolactone]	0.761 ± 0.24
C=CC[C@]1(O)CC[C@H]2[C@@H]3CCC4=CC(=O)CCC4=C3C=C[C@@]21C [Altrenogest]	1.44 ± 0.77
O=c1[nH]c2ccccc2n1CCCN1CCC(n2c(=O)[nH]c3cc(Cl)ccc32)CC1 [Domperidone]	0.857 ± 0.34
CCC(C)C1O[C@]2(C=C[C@@H]1C)C[C@@H]1CC(C/C=C(\C)[C@@H](OC3C[C@H](OC)[C@@H](OC4C[C@H](OC)[C@@H](O)[C@H](C)O4)[C@H](C)O3)[C@@H](C)/C=C/C=C3\COC4[C@H](O)C(C)=CC(C(=O)O1)[C@]34O)O2 (stereo not given in full) [Avermectin B1a]	2.03 ± 1.1
CNC(=O)Oc1ccc2c(c1)[C@]1(C)CCN(C)[C@@H]1N2C [Eserine hemisulfate salt]	1.12 ± 0.17
CNCC(O)c1ccc(O)cc1 (racemic) [(+,-)-Synephrine]	1.01 ± 0.41

System: Danio rerio Tg(wt1b:EGFP) embryo, pronephros
Assay: glomerular width (mean of left and right), fold change vs DMSO control; higher = wider glomerulus
Conditions: 25 µM; exposure: 24-48 hpf
How it was run: as §1

SMILES	glomerular width
N[C@@H]1C[C@H]1c1ccccc1 [Tranylcypromine hydrochloride]	1.021 ± 0.0055
CC(C)N(CCC(C(N)=O)(c1ccccc1)c1ccccn1)C(C)C (stereo not given) [Disopyramide]	1.09 ± 0.086
CCNCC(O)c1cccc(O)c1 (stereo not given) [Etilefrine hydrochloride]	0.9277 ± 0.0022
CO[C@]12C[C@@H](COC(=O)c3cncc(Br)c3)CN(C)[C@@H]1Cc1cn(C)c3cccc2c13 [Nicergoline]	1.02 ± 0.037
C#C[C@]1(O)CC[C@H]2[C@@H]3CCC4=CC(=O)CC[C@]4(C)[C@H]3CC[C@@]21C [Ethisterone]	1.06 ± 0.071
NCCc1c[nH]c2ccc(O)cc12 [Serotonin hydrochloride]	0.902 ± 0.038
C[C@@H]1C[C@@H]([C@H](O)CC2CC(=O)NC(=O)C2)C(=O)[C@@H](C)C1 [Cycloheximide]	0.604 ± 0.14
CCC1=C[C@H]2CN3CCc4c([nH]c5ccccc45)[C@](C(=O)OC)(C2)[C@H]13 [Catharanthine]	1.07 ± 0.1
CC(=O)O[C@H]1C[C@@H]2CC[C@@H]3[C@H](CC[C@@]4(C)[C@H]3C[C@H]([N+]3(C)CCCCC3)[C@@H]4OC(C)=O)[C@@]2(C)C[C@@H]1[N+]1(C)CCCCC1 [Pancuronium bromide]	0.928 ± 0.13
CC(C)[N+](C)(CCC(C(N)=O)(c1ccccc1)c1ccccc1)C(C)C [Isopropamide iodide]	1.0283 ± 0.001
CN1C(=O)CCS(=O)(=O)C1c1ccc(Cl)cc1 (stereo not given) [Chlormezanone]	1.05 ± 0.11
CC(CCc1ccccc1)NC(C)C(O)c1ccc(O)cc1 (stereo not given) [Nylidrin]	1.02 ± 0.035
NC(=O)OCCCc1ccccc1 [Phenprobamate]	1.03 ± 0.022
CCN(C(C)=O)c1cccc(-c2ccnc3c(C#N)cnn23)c1 [Zaleplon]	0.943 ± 0.034
c1ccc2c(c1)OCC(C1=NCCN1)O2 (stereo not given) [Idazoxan hydrochloride]	0.99138 ± 0.00087
CC(=O)OCC1=C(C(=O)O)N2C(=O)[C@@H](N)[C@H]2SC1 [Cephalosporanic acid, 7-amino]	1.136 ± 0.0094
CC(Cc1ccc(O)cc1)NCC(O)c1cc(O)cc(O)c1 (stereo not given) [Fenoterol hydrobromide]	1.051 ± 0.0075
COc1ccc(CCN)cc1OC [Homoveratrylamine]	0.994 ± 0.012

SMILES	glomerular width
O=C(NCNC(=O)NC1C(=O)NC(=O)N1CO)NC1C(=O)NC(=O)N1CO (stereo not given) [Imidurea]	1.008 ± 0.01
CC[C@@H](C(N)=O)N1CCCC1=O [Levetiracetam]	1.04 ± 0.041
NC(=O)C[S+]([O-])C(c1ccccc1)c1ccccc1 (stereo not given) [Modafinil]	1.09 ± 0.073
CCN(CC)C(C)C(=O)c1ccccc1 (stereo not given) [Amfepramone hydrochloride]	0.97173 ± 0.00026
COc1ccc(CCN2CCC(Nc3nc4ccccc4n3Cc3ccc(F)cc3)CC2)cc1 [Astemizole]	0.777 ± 0.12
S=C(NC1CCCCC1)N1CCC(c2cnc[nH]2)CC1 [Thioperamide maleate]	0.974 ± 0.011
c1ccc2nc(N3CCNCC3)ccc2c1 [Quipazine dimaleate salt]	1.01 ± 0.04
C[C@@H]1O[C@@H](O[C@@H]2C=C3CC[C@@H]4[C@H](CC[C@]5(C)[C@@H](c6ccc(=O)oc6)CC[C@]45O)[C@@]3(C)CC2)[C@H](O)[C@H](O)[C@H]1O [Proscillaridin A]	0.716 ± 0.029
COc1ccc(Cc2nccc3cc(OC)c(OC)cc23)cc1OC [Papaverine hydrochloride]	1.04 ± 0.065
CC[N+]1(C)CCCC(OC(=O)C(O)(c2ccccc2)c2ccccc2)C1 (stereo not given) [Pipenzolate bromide]	1.051 ± 0.0016
O=P1(N(CCCl)CCCl)NCCCO1 (stereo not given) [Cyclophosphamide]	0.913 ± 0.0021
CC(=O)NC1CCSC1=O (racemic) [N-Acetyl-DL-homocysteine Thiolactone]	1.07 ± 0.041
C=CC[C@]1(O)CC[C@H]2[C@@H]3CCC4=CC(=O)CCC4=C3C=C[C@@]21C [Altrenogest]	1.07 ± 0.0053
O=c1[nH]c2ccccc2n1CCCN1CCC(n2c(=O)[nH]c3cc(Cl)ccc32)CC1 [Domperidone]	1.03 ± 0.08
CCC(C)C1O[C@]2(C=C[C@@H]1C)C[C@@H]1CC(C/C=C(\C)[C@@H](OC3C[C@H](OC)[C@@H](OC4C[C@H](OC)[C@@H](O)[C@H](C)O4)[C@H](C)O3)[C@@H](C)/C=C/C=C3\COC4[C@H](O)C(C)=CC(C(=O)O1)[C@]34O)O2 (stereo not given in full) [Avermectin B1a]	0.898 ± 0.044
CNC(=O)Oc1ccc2c(c1)[C@]1(C)CCN(C)[C@@H]1N2C [Eserine hemisulfate salt]	1 ± 0.0036
CNCC(O)c1ccc(O)cc1 (racemic) [(+,-)-Synephrine]	0.959 ± 0.015
